Out of some 220,000 compounds screened, about 3,300 (1.5%) were called active.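 The calls were made as follows: active = compounds that cut the protein-peptide binding signal by more than 50% relative to plate controls in a single-dose test; inactive = the rest.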 Many of the other results were omitted from the sample, so actives are more common in it than they were.
target: Induced myeloid leukemia cell differentiation protein Mcl-1 (Homo sapiens) (UniProt Q07820); experiment: Mcl-1/Noxa binding inhibitors, primary screen, biochemical, TR-FRET, 1536-well (AID 1022); conditions: TR-FRET Mcl-1/Noxa peptide binding, 2 h; at 21.7 µM; active compounds read high;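 also: His-tagged Mcl-1 with rhodamine Noxa BH3 peptide and terbium anti-His antibody; 0% = Mcl-1 plus Noxa peptide wells and 100% = peptide-only wells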
Sequence (Q07820 whole entry, looked up): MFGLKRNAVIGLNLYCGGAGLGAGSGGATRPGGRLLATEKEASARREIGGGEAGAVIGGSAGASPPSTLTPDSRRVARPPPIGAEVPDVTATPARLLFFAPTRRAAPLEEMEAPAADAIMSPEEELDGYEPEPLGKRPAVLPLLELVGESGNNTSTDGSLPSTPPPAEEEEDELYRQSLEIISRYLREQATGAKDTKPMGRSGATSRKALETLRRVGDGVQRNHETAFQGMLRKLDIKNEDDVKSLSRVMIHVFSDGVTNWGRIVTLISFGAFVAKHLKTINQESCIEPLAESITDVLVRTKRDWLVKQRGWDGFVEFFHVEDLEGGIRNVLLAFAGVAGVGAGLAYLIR

SMILES | inhibition
O=C(NC1CC1)c1ccc2c(c1)NC(=O)c1ccccc1S2 | -14.5% (inactive)
O=c1oc(-c2ccccc2NS(=O)(=O)c2ccc(Cl)cc2)nc2ccccc12 | -43.7% (inactive)
CC(=O)Nc1ccc(NC(=S)NC(=O)/C=C/c2ccccc2)cc1 | 3.86% (inactive)
NNC(=O)c1oc2nc(-c3ccccc3)cc(-c3ccco3)c2c1N | 72.9% (active)
Cc1nnc(SCC(=O)N/N=C/c2cn(-c3ccccc3)nc2-c2ccc(F)cc2)n1-c1ccccc1 | -13.4% (inactive)
COCCNC(=O)Nc1ccc2nc(-c3ccco3)c(-c3ccco3)nc2c1 | 107% (active)
CC(C)(C)C(=O)OCc1nc(-c2ccc(O)c(O)c2)cs1 | 46.4% (inactive)
N#CCC(=O)N/N=C/c1cn(Cc2ccc3ccccc3c2)c2ccccc12 | 27.9% (inactive)
Fc1cc(F)c2nc(Nc3nc4c(F)cccc4s3)sc2c1 | -45.8% (inactive)
Cc1ccc2cc(/C=N/Nc3ccc(C(=O)O)cc3)c(Cl)nc2c1 | 32.8% (inactive)
COc1cc(C(CCN2CCN(c3ccccc3)CC2)c2c(OC)cc(OC)c3ccc(=O)oc23)cc(OC)c1OC (centres undefined) | 12.8% (inactive)
Cc1c(NC(=O)CN2C(=O)C(=O)N(Cc3ccccc3)C2=O)c(=O)n(-c2ccccc2)n1C | 8.51% (inactive)
O=C(CSc1nc2ccccc2s1)Nc1ccc(C(=O)O)cc1 | 2.75% (inactive)
CN1CCN(C2=NCCO2)CC1 | 3.88% (inactive)
C/C(Cc1ccccc1)=N\NC(=O)CNC(=O)c1ccccc1Cl | -7.79% (inactive)
COc1ccc(NC(=O)Nc2ccc3nc(C)c(C)nc3c2)cc1 | 32.9% (inactive)
O=[N+]([O-])c1ccc(N=Cc2c(O)ccc3ccccc23)cc1 | -1.02% (inactive)
Cc1ccc(C(=O)N/C(=C\c2ccco2)C(=O)NC2CCS(=O)(=O)C2)cc1 (centres undefined) | 2.28% (inactive)
Cc1ccccc1NC(=O)CN1C(=O)N/C(=C\c2cccn2-c2cccc(C(=O)O)c2)C1=O | 40.1% (inactive)
Cc1nc(-c2ccc(Cl)cc2)sc1C(=O)CBr | 61% (active)

SMILES | inhibition
Cn1cnc([N+](=O)[O-])c1Sc1n[nH]c(N)n1 | 3.28% (inactive)
CCN(CC)CCCNC(=O)c1ccc2c(=O)n(Cc3ccc4c(c3)OCO4)c(=S)[nH]c2c1 | 25.2% (inactive)
Cc1ccc(Cc2cnc(NC(=O)/C(C#N)=C/c3ccc(-c4cccc([N+](=O)[O-])c4)o3)s2)cc1 | 24.9% (inactive)
CCN1CCN(C(c2cccnc2)c2cc(Cl)c3cccnc3c2O)CC1 (centres undefined) | 34% (inactive)
Cc1ccnc(-n2sc3ccccc3c2=O)n1 | 69% (active)
O=C(CCc1ccccc1)Nc1cccc(-c2nnc(-c3ccco3)o2)c1 | 14.2% (inactive)
CCN(CC)C(=O)CSc1nc2ccccc2o1 | 7.79% (inactive)
COc1ccc(OC)c(N=Cc2c(O)[nH]c3ccccc23)c1 | 20.4% (inactive)
O=C(CSc1ncn[nH]1)Nc1nc(-c2cccc([N+](=O)[O-])c2)cs1 | 0.73% (inactive)
c1ccc2sc(NN=C3CCCC3)nc2c1 | 5.28% (inactive)
CCC1=C/C(=C\c2ccc3c(c2)OCO3)C(=O)S1 | 55.4% (active)
Cc1ccc(S(=O)(=O)N/N=C\c2cc3c(cc2[N+](=O)[O-])OCO3)cc1 | 35.1% (inactive)
O=c1c(/C=N/O)coc2ccc(Cl)cc12 | 4.15% (inactive)
O=C(Cc1ccccc1)NCc1ccc(F)cc1 | -0.05% (inactive)
N/C(=N\S(=O)(=O)c1ccc(Cl)cc1)N1CCOCC1 | -2.49% (inactive)
Cc1c(NC(=O)/C=C/C(=O)O)cccc1[N+](=O)[O-] | -3.3% (inactive)
CN1CCN(CCNC(=O)Nc2ccc([N+](=O)[O-])cc2)CC1 | 6.06% (inactive)
COC(=O)c1sc2[nH]c(=S)n(N)c(=O)c2c1C | 52.1% (active)
Cc1ccc(SCC(=O)c2sc(-c3ccccc3)nc2C)cc1 | 12% (inactive)
COc1ccc(/C=C/c2nnc(NC(=O)C(C)C)s2)cc1 | 12.2% (inactive)

SMILES | inhibition
CCOC(=O)C1(S(=O)(=O)c2ccccc2)CCN(Cc2ccccc2)CC1 | 10.4% (inactive)
COc1ccc2nc(Nc3nc4cc5c(cc4s3)OCCO5)sc2c1 | -76.2% (inactive)
COCCn1c(SCC(=O)Nc2cc(OC)ccc2OC)nc2c(c1=O)SC(C)C2 (centres undefined) | 1.76% (inactive)
CCOc1ccc(N=C2SC(C(=O)O)CC(=O)N2C)cc1 (centres undefined) | 16.1% (inactive)
NC(=O)N/N=C\c1cccs1 | -22.2% (inactive)
COc1ccccc1Cn1c(CO)nc2ccccc21 | 7.12% (inactive)
Cc1nnc(Nc2ccccc2F)s1 | -14.1% (inactive)
O=C(C1=C(O)C(=O)N(c2ncccn2)C1c1cccs1)c1ccco1 (centres undefined) | 55% (active)
CC1CCN(Cc2nc(-c3ccc(Cl)cc3)no2)CC1 | 11% (inactive)
CCN(c1ccc(NC(=O)COC(=O)CCc2nc3ccccc3n2-c2ccccc2)cc1)C(C)C | 79.3% (active)
COc1ccc(N2C(=O)C3C(C2=O)C(C(=O)c2ccccc2)N2CCCC32)cc1 (centres undefined) | 2.44% (inactive)
C=CC1C(OC2OC(CO)C(O)C(O)C2O)OC=C(C(=O)OC)C1CC1CC(=O)CC(CC(=O)CCc2ccc(O)cc2)O1 (centres undefined) | 18.5% (inactive)
CSC1=NCCN1C(=O)Cc1cccc2ccccc12 | -0.87% (inactive)
Cc1cc(OCCCN2CCN(Cc3ccccc3)CC2)ccc1[N+](=O)[O-] | 27.1% (inactive)
O=C(O)/C=C/C(=O)NNc1ccc([N+](=O)[O-])cc1 | 54.4% (active)
Cc1cc(C)n(C(=O)c2ccc(C)c(S(=O)(=O)N3CCOCC3)c2)n1 | 72.5% (active)
O=C(COc1ccccc1[N+](=O)[O-])N/N=C/c1ccc[nH]1 | -5.33% (inactive)
COC(=O)c1nc(NC(=O)c2ccc(F)cc2)n[nH]1 | -6.78% (inactive)
COc1cccc2c(C)c(C(=O)O)[nH]c12 | 83.1% (active)
